Compound activity deposited in PubChem by National Center for Advancing Translational Sciences (NCATS).
FUS suppressor: suppressors of FUS proteinopathy in yeast. S. cerevisiae FUS-expressing, growth rescue, OD600, 24 h. Potency, µM (series often up to 76.6 µM), usual class: activators. 390,000 compounds, 0.24% hits. AID 1347120; further: nearly all actives have a fitted effect of over 55% in size
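Yeast expressing FUS under galactose induction, OD 0.005 in 2% galactose medium; compounds in a dilution series, 24 h at 30C. Growth rescue by absorbance at 600 nm; CP55940 positive control, DMSO negative.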
gsp agonist: activates gsp, the McCune-Albright syndrome mutation; gsp mutant cells, cAMP HTRF, 30 min; Potency, µM (doses to about 76.9 µM), most hits filed as activators; 340,000 compounds, 0.13% hits; AID 624287; active means well fitted activation curve with a large enough effect; inconclusive means small, poorly fitted or top-dose-only effect, or another doubt; inactive means no such curve, though single readings can be large or run the other way; cell line not stated here;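 further: phosphodiesterase inhibitor Ro 20-1724 added with compounds to block cAMP breakdown; nearly all actives have a fitted effect of over 60% in size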
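Cells in DMEM/10% FBS with G418 were pretreated with compounds in DMSO plus […] (300 uM stock) for 30 min at 37C. cAMP was measured by HTRF (cAMP-d2 plus anti-cAMP antibody-K) after 30 min at room temperature.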
Mito fusion act: blocks mitochondrial division or promotes mitochondrial fusion | S. cerevisiae fusion-defective mutant growth rescue, CellTiterGlo 48 h | Potency, µM (series often up to 46.1 µM), most hits filed as activators | 320,000 compounds, 0.23% hits | AID 485298; further: nearly all actives have a fitted effect of over 45% in size
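Temperature-sensitive fusion-defective S. cerevisiae (e.g. fzo1-1, mgm1-5) were grown with compound in YPEG medium (3% ethanol, 3% glycerol) for 48 hours at 37C. Growth rescue was measured as viability by CellTiterGlo luminescence after 10 minutes at ambient.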
gsp antag: gsp mutant antagonism | gsp-mutant cells, cAMP HTRF, 30 min | Potency, µM (doses to about 76.9 µM), actives largely listed as inhibitors | 340,000 compounds, 0.4% hits; calls by dose curve; cell line not stated here;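 further: intracellular cAMP measured with PDE inhibitor Ro 20-1724 present during compound exposure; nearly all actives have a fitted effect of over 65% in size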
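HTRF cAMP measurement after 30 min RT detection following 30 min, 37C compound treatment alongside […] (added as 300 uM solution) in G418-selected cells seeded at 2000/well and grown 16–24 h.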
ALOX12 inh: ALOX12 (human) lipoxygenase inhibition. P18054. purified 12hLO, xylenol orange hydroperoxide absorbance. Potency, µM (titrated, usually from 108 µM), most hits filed as inhibitors. 580,000 compounds, 1.1% hits. AID 1671190
Target sequence (P18054 whole entry, looked up): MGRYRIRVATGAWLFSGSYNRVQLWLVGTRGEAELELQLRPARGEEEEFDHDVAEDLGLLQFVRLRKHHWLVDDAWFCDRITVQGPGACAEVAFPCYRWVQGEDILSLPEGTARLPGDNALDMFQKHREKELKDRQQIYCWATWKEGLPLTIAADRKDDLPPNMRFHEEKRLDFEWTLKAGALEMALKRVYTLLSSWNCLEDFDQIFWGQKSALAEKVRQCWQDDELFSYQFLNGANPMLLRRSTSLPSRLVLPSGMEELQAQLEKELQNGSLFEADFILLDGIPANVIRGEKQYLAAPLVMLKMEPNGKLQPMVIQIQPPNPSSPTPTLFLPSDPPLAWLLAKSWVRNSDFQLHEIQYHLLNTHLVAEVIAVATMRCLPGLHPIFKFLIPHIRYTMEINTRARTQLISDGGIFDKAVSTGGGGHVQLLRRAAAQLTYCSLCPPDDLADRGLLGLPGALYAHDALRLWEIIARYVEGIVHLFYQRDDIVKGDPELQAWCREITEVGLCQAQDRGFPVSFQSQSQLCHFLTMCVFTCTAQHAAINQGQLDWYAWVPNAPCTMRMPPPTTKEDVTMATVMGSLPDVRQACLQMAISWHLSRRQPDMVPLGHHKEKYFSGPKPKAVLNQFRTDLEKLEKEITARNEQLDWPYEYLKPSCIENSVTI
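Purified human 12hLO (150 nM final) in 25 mM Hepes, 0.01% Triton X-100, pH 7.0 was preincubated 15 min at room temperature with compound. Then 40 uM arachidonic acid was added, 30 min. Hydroperoxide was read by Fe-XO absorbance ratio 573/405 nm.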
A number is an active result; i = inactive; ? = inconclusive; nt = no result given; ! = not active in a repeat; [ ] = dose if it differs, or a comment. Sampled rows, rich in hits. Any-hit rate of the full collection: about 1.6%. Unless noted, the call rests on the fitted dose curve; in most records, active means well fitted curve in the direction sought with a large enough effect; inconclusive means small, poorly fitted or top-dose-only effect, or another doubt; inactive means no such curve, though single readings can be large; an effect the other way counts as inactive or inconclusive.

SMILES	FUS suppressor	gsp agonist	Mito fusion act	gsp antag	ALOX12 inh
CCOC(=O)c1sc(NC(=O)CCCC(=O)O)c(C#N)c1C	nt	nt	nt	nt	6.31µM
Cc1ccccc1CN1Cc2nc(-c3ccc4c(c3)OCO4)ccc2OCC1=O	nt	nt	nt	nt	i
COC(=O)C(C)Sc1n[nH]c(=S)s1 (configuration not stated)	i	i	i	i	?
CC(=O)Nc1ccc(N=C(C2=C(O)c3ccccc3C2=O)c2ccccc2)cc1	i	i	i	35.5µM	i
O=C(O)c1ccc(-n2cccc2/C=N\NC(=O)c2cc3cc(Br)ccc3o2)cc1	i	i[15.4 µM]	i	i	35µM
CCCN1C(SCC(=O)Nc2ccc(CC)cc2)=NS(=O)(=O)c2ccccc21	nt	nt	nt	nt	i
COc1ccc(C2=NCC(CSc3nnc(-c4ccc5c(c4)OCO5)o3)S2)cc1 (configuration not stated)	i	?	i	28µM	i
CN1CCN(c2cc(-c3ccoc3)ncn2)CC1	nt	nt	nt	nt	11.2µM
CCc1ccc(NC(=O)Nc2ccc3c(c2)N(C)C(=O)CS3)cc1	i	i	i	35.5µM	i
CN1/C(=C\C(=O)COC(=O)c2ccco2)C(C)(C)c2ccccc21	i	i	i	i	i
CC(CCc1ccc(O)cc1)NCCc1ccc(O)c(O)c1 (configuration not stated)	i	nt	i	i	1.4µM!
CC1(C)[C@@H](O)CC[C@]2(C)C3C(O)C=C4[C@H]5C[C@@](C)(CO)CC[C@]5(C)CC[C@]4(C)[C@]3(C)CC[C@@H]12 (some centres not stated)	i	nt	11µM	i	i
O=C1C(=Cc2ccco2)CCCC1=Cc1ccco1	i	i	nt	i	25µM
CC1=NN(c2ccc(C)cc2)C(=O)/C1=C/c1ccc(-c2cc([N+](=O)[O-])ccc2O)o1	i	i	i	?	20µM
Cc1nn(C)c2sc(C(=O)N3CCN(S(=O)(=O)c4ccc(F)cc4)CC3)cc12	nt	nt	nt	nt	i
CCC1CCC(=NNC(=O)Cc2cccc3ccccc23)CC1 (configuration not stated)	nt	nt	nt	nt	i
CCC1(CC)Cc2ccccc2-c2nc(NN)[nH]c(=O)c21	i	i[15.4 µM]	i	i	i
COc1cccc(NC(=O)Cn2c(N3CCCCC3)nc(C)c(C)c2=O)c1	nt	nt	nt	nt	i
Nc1nc2ccccc2n1/N=C/c1ccc([N+](=O)[O-])s1	i	i[15.4 µM]	11µM	i	?
O=C(c1ccc(COc2ccc(Cl)cc2)o1)N1CCN(Cc2ccc3c(c2)OCO3)CC1	i	i	?	?	?
CCN1C(=O)[C@H]2[C@@H](c3ccc(-c4ccc(Cl)c(Cl)c4)cc3)N3CCCC[C@@]3(C(=O)OC)[C@H]2C1=O	i	i	?	i	i
Cc1ccc(COC[C@H](CC(C)C)N2CCN(C(=O)c3cccc(C(F)(F)F)c3)CCC2=O)cc1	4.47µM	nt	nt	nt	i
COc1ccc(C(=O)n2nc(-c3ccco3)nc2NCc2cccs2)cc1OC	i	nt	nt	nt	7.94µM
CN(Cc1cccc2cnccc12)C(=O)c1cc(COc2ccc(F)cc2F)on1	i	i	i	i	i
O=C(N/C=C/c1ccco1)OCc1ccccc1	i	i	i	i	40µM
SMILES	FUS suppressor	gsp agonist	Mito fusion act	gsp antag	ALOX12 inh
O=C(Cn1sc2ccccc2c1=O)NC12CC3CC(CC(C3)C1)C2	nt	i	i	?	nt
Cc1cc(C)n(-c2nc3c(c(=O)n(C)c(=O)n3C)n2C/C=C/c2ccccc2)n1	nt	nt	nt	nt	i
Cc1ccc(C(=O)NC(=S)Nc2ccc(-c3cc4ccccc4oc3=O)cc2)c(C)c1	i	20µM	i	i	i
COCCN(Cc1cn(C)nc1-c1ccccc1F)C(C)C	i	i	5.62µM	i	i
CCCn1c(N)c(N2CCOCC2)c(=O)n(CC(=O)NCc2ccc(F)cc2)c1=O	nt	nt	nt	nt	i
Cc1noc(C)c1-c1nc(N2CCNCC2)c2ccccc2n1	nt	nt	nt	nt	i
COc1ccc(-n2c(=S)[nH]c3c(oc4ccccc43)c2=O)cc1	nt	11µM	i	i	?
CCN(CC)c1ccc(-c2sc(Nc3ccccc3)n[n+]2-c2ccc(F)cc2)cc1	?	?	i	i	?
COc1ccccc1Oc1ccc(NC(=O)C2CCN(S(C)(=O)=O)CC2)cc1	nt	nt	nt	nt	i
O=C(NC(C1CC1)C1CC1)c1ccnc(Cl)c1	nt	nt	nt	nt	i
CN(C)c1ccc(-c2sc(Nc3ccccc3)n[n+]2-c2ccc(F)cc2)cc1	i	nt	i	i	45µM
Clc1ccc(CN2CCC[C@H]2c2nc(-c3ccc(N4CCOCC4)nc3)no2)cc1	nt	nt	nt	nt	i
COc1ccc(-c2noc(CSc3nnc(Cc4ccccc4)n3-c3ccc(F)cc3)n2)cc1	14µM	nt	nt	nt	i
O=C(NCc1ccc2c(c1)OCO2)c1ccc(COc2cc(Cl)ccc2Cl)o1	i	i	14µM	i	i
NC(=O)CSc1nc2ccc([N+](=O)[O-])cc2[nH]1	i	i[15.4 µM]	14µM	i	i
CC(=O)Nc1ccc(NC(=O)Cc2sc(-c3cccnc3)nc2-c2ccc(C)cc2)cc1	28.2µM	i	i	i	i
O=C(NCC(c1cccs1)N1CCCCCC1)c1cc(=O)c2cc(Br)ccc2o1 (configuration not stated)	nt	nt	nt	nt	i
COc1ccc(C(=O)NCC(=O)n2nc(C)cc2C)cc1OC	i	10µM	i	i	i
CC(NC(=O)C1CCN(S(=O)(=O)c2cccc(OC(F)(F)F)c2)CC1)c1cccnc1 (configuration not stated)	nt	nt	nt	nt	i
Cc1c(NC(=O)c2cc3cc(Br)ccc3[nH]2)c(=O)n(-c2ccccc2)n1C	nt	nt	nt	nt	50.1µM
Cc1cc(C)n2nc(SC(C)C(=O)Nc3ccc(F)cc3Cl)nc2n1 (configuration not stated)	nt	nt	nt	nt	i
Cc1ccccc1CNC(=O)c1nn(C)c(=O)c2ccccc12	nt	nt	nt	nt	i
